Mtb hypoxia inh: Mtb hypoxia fluorescent reporter inhibition. M. tuberculosis hypoxia-regulated fluorescent reporter, fluorescence. fluorescence inhibition, % (no concentration beside the values). hit rate 0.1% among 300,000. AID 1159583; in the data active means fluorescence inhibition mostly above about 23%, no sharp cut-off; inactive means mostly below about 17%
Mtb bLac sens: beta-lactam sensitization of Mtb H37Rv. hit rate 0.27% among 330,000. AID 434955. inhibition, % at 25 µM. M. tuberculosis H37Rv growth with meropenem, percent inhibition; call rule not given here;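 further: growth measured after seven days incubation then overnight dye step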
GDH-TPI counter-1: counter-screen for M. tuberculosis FBA inhibitors: GDH-TPI coupled enzymes; GDH-TPI coupled enzyme counterscreen, NADH absorbance; inhibition, % at 4.8 µM; hit rate 1.2% among 360,000; AID 588335; in the data active means inhibition above about 30%
DUSP3 inh: blocks human VHR1 dual specificity phosphatase; P51452; AID 1654; hit rate 0.52% among 290,000; recombinant VHR phosphatase, pNPP absorbance; inhibition, % at 13.3 µM; in the data active means inhibition above about 50%
Target sequence (P51452 whole entry, looked up): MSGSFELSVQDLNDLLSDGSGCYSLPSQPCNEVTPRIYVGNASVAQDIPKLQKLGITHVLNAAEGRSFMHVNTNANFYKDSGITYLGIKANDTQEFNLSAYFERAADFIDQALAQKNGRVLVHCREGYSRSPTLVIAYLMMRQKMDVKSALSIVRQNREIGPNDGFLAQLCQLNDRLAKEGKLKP
Mtb FBA inh: Mtb fructose-bisphosphate aldolase inhibition; inhibition, % at 1 µM; hit rate 2.3% among 360,000; P9WQA3; purified M. tuberculosis FBA, fluorescence read-out
Target sequence (P9WQA3 whole entry, looked up): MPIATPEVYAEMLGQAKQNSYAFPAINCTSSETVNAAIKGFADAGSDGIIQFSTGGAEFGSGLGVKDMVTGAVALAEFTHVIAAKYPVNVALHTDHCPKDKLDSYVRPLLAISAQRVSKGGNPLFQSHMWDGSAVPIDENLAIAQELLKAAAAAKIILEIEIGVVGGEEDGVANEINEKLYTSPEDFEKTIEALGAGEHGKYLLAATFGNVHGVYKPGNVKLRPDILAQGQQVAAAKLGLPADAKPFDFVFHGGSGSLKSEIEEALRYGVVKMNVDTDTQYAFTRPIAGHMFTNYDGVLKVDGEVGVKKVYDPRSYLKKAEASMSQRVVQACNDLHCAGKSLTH
Mtb FBA confirm: confirmation of M. tuberculosis fructose-bisphosphate aldolase inhibitors; shares compounds with Mtb FBA inh; purified M. tuberculosis FBA, fluorescence read-out; inhibition, % at 1 µM; hit rate 78% among 5,600; AID 651616
GDH-TPI counter-2: counter-screen for M. tuberculosis FBA inhibitors: GDH-TPI coupled enzyme inhibition | GDH-TPI coupled enzyme counterscreen, fluorescence | hit rate 81% among 5,600 | inhibition, % at 1 µM | shares compounds with Mtb FBA inh; in the data active means inhibition above about 10%
Large screens that a line does not name were inactive (follow-up assays come after a bar, where shown). In the library only some 3.6% were active in any assay of this set; here they are far more common. Unless noted, no stated cut-off is given here; in the data, active means inhibition above about 27%; inactive means the rest.

Fc1ccccc1C=NN1CCN(Cc2ccccc2Cl)CC1	none (no result: Mtb bLac sens, GDH-TPI counter-1, DUSP3 inh, Mtb FBA inh)
COc1ccc(NC(=O)C2CC2)cc1OC1CCCC1	Mtb FBA inh 73 | Mtb FBA confirm 68 | GDH-TPI counter-2 54
O=C(O)c1cc(NN=Cc2ccc3c(c2)OCO3)ccc1Cl	none (no result: Mtb bLac sens, GDH-TPI counter-1, DUSP3 inh, Mtb FBA inh)
O=C(NN=Cc1c(F)c(F)c(F)c(F)c1F)c1cc(-c2ccccc2)nc2ccccc12	none (no result: Mtb bLac sens, GDH-TPI counter-1, DUSP3 inh, Mtb FBA inh)
COc1ccc(-c2nnc(-c3cccs3)o2)cc1OC	Mtb FBA inh 55 | Mtb FBA confirm 63 | GDH-TPI counter-2 53
Cc1c(C(=O)O)cccc1-n1c(C)cc(C=NNC(=O)c2cc3ccccc3o2)c1C	none (no result: Mtb bLac sens, GDH-TPI counter-1, DUSP3 inh, Mtb FBA inh)
CC(C)(C)OC(=O)NCCCCC(NC(=O)c1[nH]cnc1C(=O)Nc1ccccc1)C(=O)OC(C)(C)C (stereo not given)	none (no result: Mtb bLac sens, GDH-TPI counter-1, DUSP3 inh, Mtb FBA inh)
CCO[C@H]1c2c(ccc3ccc(=O)oc23)OC(C)(C)[C@H]1O	Mtb FBA inh 35 (no result: Mtb hypoxia inh, DUSP3 inh) | Mtb FBA confirm active | GDH-TPI counter-2 active
Cc1cc(C)cc(NC(=O)c2cc3c(=O)n4ccccc4nc3s2)c1	none (no result: Mtb hypoxia inh)
CC(Oc1ccc2c(-c3ccccc3)cc(=O)oc2c1)C(=O)NCC1CCC(C(=O)O)CC1 (stereo not given)	none (no result: Mtb hypoxia inh)
CC(C)C1C=C(C(=O)O)OC(OCCCCO)C1 (stereo not given)	none (no result: Mtb bLac sens, GDH-TPI counter-1, DUSP3 inh, Mtb FBA inh)
COc1ccc(OC)c(C2C3=C(N=c4sc(=Cc5cccc(O)c5)c(=O)n42)c2ccccc2CC3)c1 (stereo not given)	none (no result: Mtb bLac sens, GDH-TPI counter-1, DUSP3 inh, Mtb FBA inh)
CCCN(CCC)CCNC(=O)c1cc2c(-c3ccccc3F)nn(C)c2s1	Mtb FBA inh 87 | Mtb FBA confirm 100 | GDH-TPI counter-2 81
O=C(C1CCN(c2ccc(N3CCOCC3)nn2)CC1)N1CCN(c2ccc(F)cc2)CC1	Mtb FBA inh 33.5 | Mtb FBA confirm 39.1 | GDH-TPI counter-2 31.8
Cn1c(N)c(S(=O)(=O)c2ccc(Br)cc2)c2nc3ccccc3nc21	Mtb FBA inh 106.8 | Mtb FBA confirm inactive | GDH-TPI counter-2 18.2
Cc1ccccc1/C=N/Nc1ccnc2cc(Cl)ccc12	none (no result: Mtb hypoxia inh)
O=C(O)c1ccc(NN=C/C=C/c2ccccc2[N+](=O)[O-])cc1	none (no result: Mtb bLac sens, GDH-TPI counter-1, DUSP3 inh, Mtb FBA inh)
NC(=O)C1CCN(C(=O)COc2ccc3ccc(=O)oc3c2)CC1	Mtb FBA inh 30 (no result: Mtb hypoxia inh) | Mtb FBA confirm inactive | GDH-TPI counter-2 inactive
COC(=O)c1ccc2c(c1)C(C)(C)C(/C=C/c1ccc(O)cc1)=[N+]2C	none
O=c1c(-c2ccc(O)cc2)coc2cc(O)ccc12	none (no result: DUSP3 inh)
CN1C(=O)c2ccc(NC(=O)c3ccc(Cl)cc3Cl)cc2C1=O	Mtb FBA inh 38 | Mtb FBA confirm 95 | GDH-TPI counter-2 70
COc1ccccc1CC(=O)Nc1ccc(-c2nnc(-c3ccco3)o2)cc1	Mtb FBA inh 83 | Mtb FBA confirm 51 | GDH-TPI counter-2 42
CN1CCN(C=Nc2c(C#N)cnn2-c2ccccc2)CC1	none (no result: Mtb bLac sens, GDH-TPI counter-1, DUSP3 inh, Mtb FBA inh)
Oc1cccc(C=NNc2ccc(Cl)nn2)c1	none (no result: Mtb bLac sens, GDH-TPI counter-1, DUSP3 inh, Mtb FBA inh)
COc1cccc(C(=O)N2CCN(c3ccc(N4CCOCC4)nn3)CC2)c1	Mtb FBA inh 28.6 (no result: DUSP3 inh) | Mtb FBA confirm inactive | GDH-TPI counter-2 inactive
CN(C)c1ccc(/C=N\NC(=O)CC#N)cc1	GDH-TPI counter-1 35.0, Mtb FBA inh 29.5 (no result: Mtb hypoxia inh) | Mtb FBA confirm inactive | GDH-TPI counter-2 inactive
CCN(CC)C(=O)NC1CC2c3cccc4[nH]cc(c34)CC2N(C)C1 (stereo not given)	none (no result: Mtb bLac sens, GDH-TPI counter-1, DUSP3 inh, Mtb FBA inh)
C=C1CSc2nc(=O)c3c4c(sc3n21)CCCC4	none
COc1ccc(-c2c[n+]3c4n2CCCCC4=C(c2ccccc2)C3)cc1	Mtb FBA inh 106 | Mtb FBA confirm inactive | GDH-TPI counter-2 inactive
Nc1c(-c2ccccc2)n[nH]c1-c1ccccc1	Mtb FBA inh 40 | Mtb FBA confirm 72 | GDH-TPI counter-2 50
